# Bioassay records from PubChem.
# HCV inhibitor: qHTS Assay for Inhibitors of Hepatitis C Virus (HCV); Huh7.5.1 HCVcc-Cre infection, luciferase reporter, 44 h; Potency, µM (doses to about 41.8 µM), for the others: at the highest dose activity change, negative = inhibition, most hits filed as inhibitors; 340,000 tested, 3.4% active; AID 651820, 2012; also: potency is read from the fitted curve at half-maximal effect; % is scaled to controls: 0 for no effect and ±100 for the full control effect
#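 After 44 h co-culture of compound, cells and HCVcc-Cre (~0.5 moi), substrate is added for 15 min at room temperature and luciferase measured over 15 sec. Cells were seeded at 1,000/well and pre-cultured 4 h.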
# Pf growth 96h: Primary qHTS for delayed death inhibitors of the malarial parasite plastid, 96 hour incubation | AID 504834, 2011 | P. falciparum luciferase reporter growth, 96 h | Potency, µM (doses to about 28.7 µM), for the others: top-dose activity change, negative = inhibition, most hits filed as inhibitors | 320,000 tested, 6.9% active; also: potency is read from the fitted curve at half-maximal effect; % is scaled to controls: 0 for no effect and ±100 for the full control effect
#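 Delayed-death screen, second-generation endpoint: infected erythrocytes, 2% hematocrit, 0.05% parasitemia final; 96 hours at 37 C, 5% CO2; luciferase detection reagent; luminescence decrease equals reduced growth.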
# Cycloheximide cs: Cycloheximide Counterscreen for Small Molecule Inhibitors of Shiga Toxin; cell reporter, cycloheximide protein synthesis inhibition counterscreen; 300,000 tested, 12% active; max response, %; AID 2314, 2010; in the data active = max response mostly above about 13%, no sharp cut-off; inactive = mostly below about 14%; also: read at 38.3 µM for the half of the compounds with a filed dose; 0% is about no effect
# HCMV inh: qHTS Assay for inhibitors of the human cytomegalovirus (HCMV); HFF cells, HCMV-luciferase reporter, 72 h; active compounds read low; activity change, negative = inhibition, % at 57.5 µM; 410,000 tested, 4.5% active; in the data active = activity change below about -60%; inconclusive = no clear call, values can overlap the other calls; inactive = above about -39%; also: % is scaled to controls: 0 for no effect and ±100 for the full control effect
#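 Steps: HFFs plated, 16 h 37C; compounds added; HCMV-luciferase added to MOI 1 PFU/cell; 72 h 37C; OneGlo reagent, 5 min room temperature; luminescence read, normalized to controls.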
# Shiga toxin inh: A qHTS for Small Molecule Inhibitors of Shiga Toxin. Vero cells, Shiga toxin protein synthesis inhibition reporter. inhibition, % at 38.7 µM. 290,000 tested, 9.2% active. AID 2315, 2010; in the data active = inhibition mostly above about 28%, no sharp cut-off; inactive = mostly below about 43%; also: 0% is about no effect
# Pf growth 48h: Primary qHTS for delayed death inhibitors of the malarial parasite plastid, 48 hour incubation; P. falciparum luciferase growth in erythrocytes, 48 h; Potency, µM (series often up to 28.7 µM), without a hit: at the top dose activity change, negative = inhibition, most hits filed as inhibitors; 310,000 tested, 5.9% active; AID 504832, 2011; also: potency is read from the fitted curve at half-maximal effect; % is scaled to controls: 0 for no effect and ±100 for the full control effect
#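 First compound was added to culture medium, then infected red cells at 0.1% parasitemia and 2% hematocrit (final). After incubation at 37 C under 5% CO2, luciferase detection reagent was dispensed and light output recorded.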
# * hit, by the source's call; i = inactive; ? = inconclusive; nt = no result shown; [ ] = another dose, or the depositor's remark. Sampled rows, rich in hits. Any-hit rate of the full collection: about 21%. Unless noted, calls follow the shape of the dose curve; as a rule, active = well fitted inhibition curve with a large enough effect; inconclusive = small, poorly fitted or top-dose-only effect, or another doubt; inactive = no such curve, though single readings can be large or run the other way.
SMILES,HCV inhibitor,Pf growth 96h,Cycloheximide cs,HCMV inh,Shiga toxin inh,Pf growth 48h
CCN(CC)C(=O)COc1ccc(/C=C(\C#N)S(=O)(=O)c2ccccc2)cc1OC,-7.4%,9.28µM*,-3.9,-9.8,-13.7,0.7%
CCOC(=O)C1=C(C)NC(C)=C(C(=O)OCCNC(=O)c2cccnc2)C1c1cccc([N+](=O)[O-])c1 (stereo unspecified),-6.5%,9.28µM*,2.8,nt,15.8,?
CCC(NC(=O)c1cccc(Cn2cc([N+](=O)[O-])cn2)c1)c1ccc(C(C)C)cc1 (stereo unspecified),?,nt,11.5*,-19.9,6.8,-14.4%
COc1ccc([C@]23Cc4ccccc4C(O2)C2=C(CC(C)(C)CC2=O)O3)cc1,nt,0.601µM*,1.5,nt,i,?
COc1ccc(C2(CNC(=O)C(=O)Nc3ccc(F)cc3)CCCC2)cc1OC,nt,nt,nt,8.0,nt,nt
COc1cccc(Cn2c(=O)n(CCc3ccccc3)c(=O)c3c2c2cc(OC)ccc2n3C)c1,nt,nt,nt,20.9,nt,nt
Cc1nc(-c2cccc(NS(C)(=O)=O)c2)cs1,-7.3%,54.5%,1.3,30.9,33.4,nt
COc1ccccc1NS(=O)(=O)c1ccc(N2CCOCC2)c(NC(=O)c2ccco2)c1,11.2µM*,?,-0.8,-24.6,-9.4,-27.2%
Nc1nc2c(s1)CCc1ccccc1-2,4.5%,55.7%,20.9*,-16.0,37.9*,nt
COc1cccc(/C=C2\CCC(C3CCCC3)C2=O)c1 (stereo unspecified),?,40.0%,51.2*,-22.3,83.5*,58.5%
CC(C)N(CCO)Cc1nc(C(c2ccccc2)c2ccccc2)no1,26.3%,9.28µM*,-1.1,10.3,-3.4,?
Cc1ccc(C)c(N2CCN(C(=O)CCC(=O)Nc3nnc(CC(C)C)s3)CC2)c1,18.1%,?,0.8,-35.7,-1.7,-12.5%
CC(=O)N1CCc2c(sc3c2c(=O)n(-c2cc(Cl)ccc2C)c(=O)n3C)C1,nt,nt,nt,0.7,nt,nt
Cc1ccc(S(=O)(=O)c2cn(C)c3cc(N4CCCC(C)C4)c(F)cc3c2=O)c(C)c1 (stereo unspecified),nt,nt,nt,-34.1,nt,nt
CCN(CC(=O)NCc1ccc(Cl)cc1)C(=O)c1ccc(S(=O)(=O)NCc2ccco2)cc1,-13.4%,3.7%,59.0*,-19.9,66.8*,-10.4%
CC(O)(c1ccccc1)C(C(c1ccccc1)N1CCOCC1)N1CCOCC1 (stereo unspecified),13.5%,nt,nt,-36.5,nt,nt
Cc1ccc(S(=O)(=O)CCSc2nc(C)cc(C(F)(F)F)c2C#N)cc1,?,72.5%,-1.1,-70.7*,22.7,?
COc1cc(OC)cc(-c2ncc3ccccn23)c1,?,-17.5%,11.0,-31.0,16.6,-0.2%
COc1cc(/C=N\NS(=O)(=O)c2ccccc2)cc(OC)c1OC,13.4%,122.3%,0.3,103.9,nt,-21.9%
COc1ccc(CNCCC(c2ccc(F)cc2)c2ccc(OC(C)C)cc2)cc1OC (stereo unspecified),?,11.7µM*,-8.9,-97.1*,-10.1,13.1µM*
COc1cccc(C(=O)Nc2ccccc2-c2nnc(-c3cccc(OC)c3)o2)c1,nt,nt,nt,20.6,nt,nt
COC(=O)CC1C(=O)NCCN1C(=O)CSc1nnnn1-c1ccc(OC)cc1 (stereo unspecified),14.6%,-22.5%,-2.5,?,-14.3,-6.2%
O=C(/C=C/c1ccco1)Nc1ccc2nc3n(c(=O)c2c1)CCCC3,?,?,51.6*,-4.5,65.8*,63.8%
CC1CC(Nc2ccccc2N)=CC(=O)O1 (stereo unspecified),1.7%,nt,27.8*,11.7,48.0*,7.2%
COC(=O)c1[nH]c2cc(C)ccc2c1NC(=O)CN1CCCc2ccccc21,-20.8%,?,47.7*,-22.1,i,?
O=C(NC1CCCCC1)c1n[nH]c2c1CCCCC2,7.7%,47.0%,nt,-27.5,nt,?
